# Values joined by “and” are separate entries in the source; they are usually repeats but may differ in a detail not shown here. Identical values can stand only once. Records with an inconclusive call do not appear. Entries that show only a call come without a potency. Some structures have more than one record in an assay (separate samples or runs), and their calls can disagree. Active and inactive are the calls of the source. Unless noted, calls come from the whole dose curve; as a rule, active = well fitted curve in the direction sought with a large enough effect in the repeat runs; inconclusive = weak or mixed curves; inactive = no such curve, though single readings can be large; an effect the other way counts as inactive or inconclusive.
# Columns and labels:
# [1] = qHTS assay to identify small molecule agonists of the peroxisome proliferator-activated receptor delta (PPARd) signaling pathway - cell viability counter screen (AID 743211); note: nearly all actives have a fitted effect of over 55% in size; note: potency is the fitted concentration of half-maximal effect
# Procedure, shortened: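 Following 5 h plating at 37 C and 5% CO2, PPARd UAS-bla HEK293H cells took up test compounds for 17 h. Viability was quantified by luminescence 30 min after CellTiter-Glo addition at room temperature.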
# [2] = qHTS assay to identify small molecule antagonists of the peroxisome proliferator-activated receptor delta (PPARd) signaling pathway - cell viability counter screen (AID 743213); note: nearly all actives have a fitted effect of over 50% in size; note: potency is the fitted concentration of half-maximal effect
# Procedure, shortened: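 Luminescence from CellTiter-Glo, added after the bla read and incubated 30 min at room temperature, gives viability of HEK293H PPARd-bla cells exposed to compounds for 17 h at 37 C with 300 nM L165041.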
# [3] = qHTS assay to identify small molecule agonists of the farnesoid-X-receptor (FXR) signaling pathway - cell viability counter screen (AID 743218); note: nearly all actives have a fitted effect of over 45% in size; note: potency is the fitted concentration of half-maximal effect
# Procedure, shortened: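 After 16 h at 37 C with test compounds, FXR-bla HEK 293T cells were given LiveBLAzer B/G substrate for 2 h at RT and then CellTiter-Glo; luminescence was taken after 30 min.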
# [4] = qHTS assay to identify small molecule antagonists of the farnesoid-X-receptor (FXR) signaling pathway - cell viability counter screen (AID 743221; active = well fitted cell-killing curve with a large enough effect in the repeat runs, not every such curve was filed as active; note: nearly all actives have a fitted effect of over 50% in size; note: potency is the fitted concentration of half-maximal effect)
# Procedure, shortened: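 Compound effects on cell number were measured as CellTiter-Glo luminescence in HEK 293T cells expressing FXR-UAS-bla, after 16 h at 37 C with 50 uM CDCA (final).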
# [5] = target: Vitamin D3 receptor (Homo sapiens) (UniProt P11473); test: qHTS assay to identify small molecule agonists of the vitamin D receptor (VDR) signaling pathway (AID 743222; calls by dose curve)
# Procedure, shortened: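 VDR-bla cells were seeded, left 4 h, treated with compounds in DMSO for 16 h, incubated 2 h at RT with B/G FRET substrate, and read for fluorescence.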
# [6] = target: Vitamin D3 receptor (Homo sapiens) (UniProt P11473); test: qHTS assay to identify small molecule antagonists of the vitamin D receptor (VDR) signaling pathway (AID 743223; active = well fitted inhibition curve with a large enough effect in the signal ratio in the repeat runs, not every such curve was filed as active; the % refers to the signal ratio)
# Procedure, shortened: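 Beta-lactamase activity in VDR-bla cells is measured by FRET substrate fluorescence (2 h, room temperature) after cells spend 16 h at 37C with test compound and 3 nM final 1alpha,25-dihydroxyvitamin D3.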
# [7] = qHTS assay to identify small molecule agonists of the vitamin D receptor (VDR) signaling pathway - cell viability counter screen (AID 743224); note: nearly all actives have a fitted effect of over 50% in size; note: potency is the fitted concentration of half-maximal effect
# Procedure, shortened: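 Here cell health was gauged by luminescent ATP detection (CellTiter-Glo, 30 min RT) in VDR-bla cells that had been incubated with test compounds for 16 h at 37C and 5% CO2.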
# [8] = qHTS assay to identify small molecule antagonists of the vitamin D receptor (VDR) signaling pathway - cell viability counter screen (AID 743225); note: nearly all actives have a fitted effect of over 50% in size; note: potency is the fitted concentration of half-maximal effect
# Procedure, shortened: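 In this counter screen, VDR-bla HEK 293T cells receive test compound plus 3 nM final calcitriol for 16 h at 37C. Room-temperature steps of 2 h with the beta-lactamase substrate, then 30 min with CellTiter-Glo, precede the luminescence read.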
# [9] = qHTS assay to identify small molecule agonists of the NFkB signaling pathway - cell viability counter screen (AID 1159515; calls by dose curve; note: nearly all actives have a fitted effect of over 55% in size; note: potency is the fitted concentration of half-maximal effect)
# Procedure, shortened: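 5 hr compound treatment of NFkB-bla ME-180 cells (2,000/well, seeded overnight beforehand), followed by reporter substrate for 1.5 hr. CellTiter-Glo added afterward; luminescence after 30 min RT.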
# [10] = qHTS assay to identify small molecule agonists of the endoplasmic reticulum stress response signaling pathway - cell viability counter screen (AID 1159517; calls by dose curve; note: nearly all actives have a fitted effect of over 50% in size; note: potency is the fitted concentration of half-maximal effect)
# Procedure, shortened: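 Counter-screen wells were identical to the reporter wells. Cells were plated at 1,500 per well and dosed for 5 hr, then read for luminescence 30 min after CellTiter-Glo addition.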
# [11] = qHTS assay to identify small molecule antagonists of the retinoid-related orphan receptor gamma (ROR-gamma) signaling pathway - cell viability counter screen (AID 1159520); note: nearly all actives have a fitted effect of over 50% in size; note: potency is the fitted concentration of half-maximal effect
# Procedure, shortened: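 Tet-on ROR gamma CHO cells were given compounds for 2 hr, then doxycycline hyclate at 1 uM final, and incubated 16 hr at 37 C. Viability was measured as ATP content by CellTiter-Glo luminescence.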
# [12] = target: Nuclear receptor ROR-gamma (Homo sapiens) (UniProt P51449); test: qHTS assay to identify small molecule antagonists of the retinoid-related orphan receptor gamma (ROR-gamma) signaling pathway (AID 1159521; note: nearly all actives have a fitted effect of over 50% in size; note: potency is the fitted concentration of half-maximal effect)
# Procedure, shortened: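 Screening format: cell-based luciferase reporter in CHO cells with doxycycline-inducible RORγ. Compound pre-exposure lasts 2 h, doxycycline is 1 uM final, induction runs 16 h at 37 C, and ONE-Glo luminescence is read.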
# [13] = qHTS assay to identify small molecule agonists of the AP-1 signaling pathway - cell viability counter screen (AID 1159525; calls by dose curve; note: nearly all actives have a fitted effect of over 55% in size; note: potency is the fitted concentration of half-maximal effect)
# Procedure, shortened: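 AP-1-bla ME-180 cells in Opti-MEM with 0.5% dialyzed FBS, compound exposure 5 h at 37 C in 15-point titration. Viability read in the same wells as ATP content by CellTiter-Glo luminescence, normalised to tetra-n-octylammonium bromide and DMSO controls.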
# [14] = target: Retinoic acid receptor RXR-alpha (Homo sapiens) (UniProt P19793); test: qHTS assay to identify small molecule agonists of the RXR signaling pathway (AID 1159527; calls by dose curve; note: nearly all actives have a fitted effect of over 35% in size)
# Procedure, shortened: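 Fluorescence ratio readout (460 vs 530 nm) from GeneBLAzer RXR-alpha HEK 293T cells after 16 hr compound treatment; cells seeded 5 hr beforehand in low-serum, charcoal-stripped medium.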
# [15] = qHTS assay to identify small molecule agonists of the endoplasmic reticulum stress response signaling pathway (AID 1159516; active = well fitted activation curve with a large enough effect in the signal ratio in the repeat runs, not every such curve was filed as active; the % refers to the signal ratio)
# Procedure, shortened: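 Reporter HeLa cells (ESRE-beta-lactamase) underwent 5 hr compound incubation at 37 C and 5% CO2 in quantitative HTS format. Detection followed 2 hr of FRET substrate loading at room temperature.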
# [16] = qHTS assay to identify small molecule agonists of the AP-1 signaling pathway (AID 1159526; calls by dose curve)
# [17] = target: Peroxisome proliferator-activated receptor delta (Homo sapiens) (UniProt Q03181); test: qHTS assay to identify small molecule antagonists of the peroxisome proliferator-activated receptor delta (PPARd) signaling pathway (AID 743215; active = well fitted inhibition curve with a large enough effect in the signal ratio in the repeat runs, not every such curve was filed as active; the % refers to the signal ratio;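 note: cells stimulated with agonist L165041 at 300 nM final during compound exposure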; note: potency is the fitted concentration of half-maximal effect)
# Procedure, shortened: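 With L165041 present at 300 nM final, compounds were incubated 17 h at 37 C on PPARd UAS-bla HEK293H cells. A FRET-based beta-lactamase substrate was then applied for 2 h at room temperature and fluorescence intensity recorded.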
# [18] = target: Peroxisome proliferator-activated receptor delta (Homo sapiens) (UniProt Q03181); test: qHTS assay to identify small molecule agonists of the peroxisome proliferator-activated receptor delta (PPARd) signaling pathway (AID 743212; calls by dose curve)
# Procedure, shortened: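 Quantitative high-throughput agonist screen in a HEK293H beta-lactamase reporter line under UAS control. Compounds in DMSO, at 37 C. Fluorescence read after 2 h with FRET substrate at room temperature.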
# [19] = target: Bile acid receptor (Homo sapiens) (UniProt Q96RI1); test: qHTS assay to identify small molecule antagonists of the farnesoid-X-receptor (FXR) signaling pathway (AID 743217; active = well fitted inhibition curve with a large enough effect in the signal ratio in the repeat runs, not every such curve was filed as active; the % refers to the signal ratio; note: potency is the fitted concentration of half-maximal effect)
# Procedure, shortened: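 In this cell-based antagonist screen, inhibition of CDCA-driven (50 uM final) UAS-beta-lactamase expression in HEK 293T cells was measured by FRET fluorescence following 16 h compound exposure at 37 °C.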
# [20] = target: Bile acid receptor (Homo sapiens) (UniProt Q96RI1); test: qHTS assay to identify small molecule agonists of the farnesoid-X-receptor (FXR) signaling pathway (AID 743220; active = well fitted activation curve with a large enough effect in the signal ratio in the repeat runs, not every such curve was filed as active; the % refers to the signal ratio)
# Procedure, shortened: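 Beta-lactamase reporter under UAS control in GeneBLAzer FXR HEK 293T cells (5000/well) measured with LiveBLAzer FRET substrate after 2 h at room temperature. Compound exposure lasted 16 h at 37C.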
# Vitamin D3 receptor (Homo sapiens), sequence (P11473 whole entry, looked up): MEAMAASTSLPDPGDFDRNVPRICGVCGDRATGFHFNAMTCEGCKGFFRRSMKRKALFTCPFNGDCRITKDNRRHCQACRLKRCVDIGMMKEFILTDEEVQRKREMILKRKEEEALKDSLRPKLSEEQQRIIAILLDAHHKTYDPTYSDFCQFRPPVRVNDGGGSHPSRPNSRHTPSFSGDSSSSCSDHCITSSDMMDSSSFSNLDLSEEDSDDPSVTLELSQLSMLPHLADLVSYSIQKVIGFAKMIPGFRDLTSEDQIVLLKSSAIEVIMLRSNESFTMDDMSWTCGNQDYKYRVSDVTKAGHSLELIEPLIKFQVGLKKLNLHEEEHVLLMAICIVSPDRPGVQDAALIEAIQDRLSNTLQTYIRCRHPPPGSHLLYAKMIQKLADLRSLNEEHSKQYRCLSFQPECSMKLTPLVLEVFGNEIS
# Peroxisome proliferator-activated receptor delta (Homo sapiens), sequence (Q03181 whole entry, looked up): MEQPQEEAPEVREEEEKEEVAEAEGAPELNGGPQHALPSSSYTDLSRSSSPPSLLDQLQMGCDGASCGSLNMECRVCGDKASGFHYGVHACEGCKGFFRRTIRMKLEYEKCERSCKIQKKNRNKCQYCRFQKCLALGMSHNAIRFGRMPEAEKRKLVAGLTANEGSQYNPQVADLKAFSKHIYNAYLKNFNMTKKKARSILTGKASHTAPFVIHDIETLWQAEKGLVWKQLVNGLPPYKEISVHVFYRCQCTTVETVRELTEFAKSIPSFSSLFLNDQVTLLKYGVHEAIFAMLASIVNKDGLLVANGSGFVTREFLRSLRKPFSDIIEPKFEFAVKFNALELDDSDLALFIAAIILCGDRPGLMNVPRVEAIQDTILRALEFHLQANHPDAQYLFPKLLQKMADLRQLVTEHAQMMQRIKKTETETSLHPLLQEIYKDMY
# Bile acid receptor (Homo sapiens), sequence (Q96RI1 whole entry, looked up): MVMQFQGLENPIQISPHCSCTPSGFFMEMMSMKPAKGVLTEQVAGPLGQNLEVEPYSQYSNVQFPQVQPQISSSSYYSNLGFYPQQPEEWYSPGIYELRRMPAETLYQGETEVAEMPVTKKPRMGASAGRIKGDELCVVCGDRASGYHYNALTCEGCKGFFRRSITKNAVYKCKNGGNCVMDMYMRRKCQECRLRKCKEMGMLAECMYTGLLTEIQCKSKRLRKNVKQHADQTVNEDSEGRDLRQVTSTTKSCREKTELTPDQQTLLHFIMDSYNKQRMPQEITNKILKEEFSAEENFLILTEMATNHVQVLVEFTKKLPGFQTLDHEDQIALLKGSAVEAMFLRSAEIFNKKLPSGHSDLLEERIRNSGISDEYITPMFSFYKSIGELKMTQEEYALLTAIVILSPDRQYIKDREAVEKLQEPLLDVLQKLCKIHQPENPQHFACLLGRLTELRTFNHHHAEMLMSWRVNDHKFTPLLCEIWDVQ
# Retinoic acid receptor RXR-alpha (Homo sapiens), sequence (P19793 whole entry, looked up): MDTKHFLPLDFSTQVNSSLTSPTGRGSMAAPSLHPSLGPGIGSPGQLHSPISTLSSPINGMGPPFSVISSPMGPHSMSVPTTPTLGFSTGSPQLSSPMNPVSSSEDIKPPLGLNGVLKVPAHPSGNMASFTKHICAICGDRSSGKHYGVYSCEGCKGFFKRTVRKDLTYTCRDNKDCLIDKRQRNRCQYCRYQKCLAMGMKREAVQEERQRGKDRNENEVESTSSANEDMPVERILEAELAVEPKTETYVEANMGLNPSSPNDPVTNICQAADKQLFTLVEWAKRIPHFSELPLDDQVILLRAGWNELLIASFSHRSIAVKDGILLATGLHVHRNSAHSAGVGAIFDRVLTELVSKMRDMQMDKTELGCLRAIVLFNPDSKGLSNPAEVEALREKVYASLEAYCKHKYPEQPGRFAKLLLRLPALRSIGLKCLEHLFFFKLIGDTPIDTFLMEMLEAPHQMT
Structure (SMILES),Potency [1],Potency [2],Potency [3],Potency [4],Potency [5],Potency [6],Potency [7],Potency [8],Potency [9],Potency [10],Potency [11],Potency [12],Potency [13],Potency [14],Potency [15],Potency [16],Potency [17],Potency [18],Potency [19],Potency [20]
CN1C(=O)[C@@H](NC(=O)c2cc3ccccc3[nH]2)N=C(c2ccccc2)c2ccccc21,inactive,inactive,inactive,inactive,inactive,inactive,inactive,inactive,inactive,inactive,inactive,inactive,inactive,inactive,–,–,–,–,–,–
CC(=O)[O-].CC(=O)[O-].[Co+2],inactive,inactive,inactive,inactive,–,–,inactive,inactive,inactive,–,–,–,inactive,–,inactive,inactive,–,–,–,–
ClC1=C(Cl)[C@]2(Cl)[C@H]3[C@H]([C@@H]4C=C[C@H]3C4)[C@@]1(Cl)C2(Cl)Cl,inactive and 15.5 µM (active),inactive,38.9 µM (active),inactive,inactive,inactive,inactive and 54.9 µM (active),inactive,54.9 µM (active),21.8 µM (active) and 49 µM (active),61 µM (active),54.4 µM (active),38.9 µM (active),inactive,–,–,inactive,–,–,–
CC(Cc1ccc(OCC(=O)O)cc1)NCC(O)c1csc(C(F)(F)F)n1 (stereo not drawn),inactive,inactive,inactive,inactive,inactive,inactive,inactive,inactive,inactive,inactive,inactive,inactive,inactive,–,–,inactive,–,–,–,–
Cc1ccc2cc3c(ccc4ccccc43)c3c2c1CC3,inactive,inactive,inactive,–,inactive,inactive,inactive,inactive,inactive,inactive,inactive,inactive,inactive,inactive,–,inactive,–,–,–,–
CC(O)C(=O)[O][Hg][c]1ccccc1 (stereo not drawn),1.38 µM (active),1.95 µM (active),1.23 µM (active),2.75 µM (active),inactive,–,1.23 µM (active),–,0.871 µM (active),1.1 µM (active),1.37 µM (active),0.486 µM (active),2.45 µM (active),–,–,–,–,–,–,–
[O]=[Cr](=[O])([OH])[O][Cr](=[O])(=[O])[OH],–,7.83 µM (active) and 21.8 µM (active),27.5 µM (active),19.7 µM (active) and 24.5 µM (active),inactive,–,17.5 µM (active) and 21.8 µM (active),19.7 µM (active) and 21.8 µM (active),30.8 µM (active),22.1 µM (active) and 34.6 µM (active),5.5 µM (active) and 2.43 µM (active),4.9 µM (active) and 4.32 µM (active),24.8 µM (active),–,–,inactive,–,–,–,–
COC(=O)c1cc(Oc2ccc(Cl)cc2Cl)ccc1[N+](=O)[O-],–,inactive,inactive,–,inactive,–,inactive,inactive,inactive,–,–,54.5 µM (active),inactive,–,inactive,inactive,inactive,inactive,inactive,–
[O-][Cl+3]([O-])([O-])O,inactive,–,–,inactive,–,–,inactive,–,inactive,–,inactive,–,–,inactive,inactive,inactive,–,inactive,–,–
Cc1cccc(Cc2cnc[nH]2)c1C,inactive,–,inactive,inactive,–,inactive,inactive,inactive,inactive,inactive,inactive,inactive,inactive,inactive,–,–,inactive,inactive,–,–
CC(C)(C)c1ccc(OP(=O)(Oc2ccccc2)Oc2ccccc2)cc1,–,–,inactive,–,inactive,inactive,–,–,inactive,–,inactive,–,–,–,inactive,inactive,22 µM (active),–,24.7 µM (active),–
CSC1=N[C@@](C)(c2ccccc2)C(=O)N1Nc1ccccc1,inactive,inactive,–,inactive,inactive,inactive,–,–,inactive,–,–,10.9 µM (active),inactive,inactive,inactive,inactive,–,inactive,–,–
CCOP(=S)(OCC)Oc1cc(C)nc(N(CC)CC)n1,–,inactive,–,–,inactive,inactive,inactive,–,inactive,inactive,inactive,inactive,inactive,inactive,–,–,inactive,–,inactive,inactive
CC1(C)[C@H](/C=C2\CCSC2=O)[C@@H]1C(=O)OCc1coc(Cc2ccccc2)c1,inactive,inactive,inactive,–,–,–,inactive,–,inactive,inactive,inactive,27.3 µM (active),inactive,inactive,–,–,–,inactive,–,–
CCO/N=C(\CC)C1=C(O)CC(c2c(C)cc(C)cc2C)CC1=O (stereo not drawn),inactive,–,–,–,–,–,–,–,inactive,–,–,inactive,inactive,–,inactive,inactive,–,–,–,–
CCN(CC)C(=S)S,13.9 µM (active) and 3.87 µM (active) and 4.9 µM (active),inactive and 6.13 µM (active) and 3.47 µM (active),12.4 µM (active),22.1 µM (active) and 4.87 µM (active) and 7.76 µM (active),inactive,–,–,–,13.8 µM (active),inactive,inactive,27.5 µM (active) and 9.63 µM (active) and 12.2 µM (active),38.7 µM (active),–,–,–,–,–,–,–
Nc1c(Cl)c(Cl)c(Cl)c(Cl)c1Cl,inactive,–,–,–,–,–,–,inactive,inactive,–,inactive,–,–,–,inactive,–,–,–,–,–
O=S1(=O)OCC2C(CO1)C1(Cl)C(Cl)=C(Cl)C2(Cl)C1(Cl)Cl (stereo not drawn),–,–,–,–,–,–,49 µM (active),–,inactive,–,–,19.3 µM (active),–,–,inactive,–,inactive,inactive,–,inactive
CCOP(=S)(OCC)SC(CCl)N1C(=O)c2ccccc2C1=O (stereo not drawn),inactive,–,–,–,inactive,–,inactive,inactive,inactive,–,inactive,–,–,–,inactive,inactive,–,inactive,–,–

# Source: PubChem BioAssay (Tox21)
